# Test results published in PubChem BioAssay (NCATS).
# Results filed as inconclusive are left out. Entries that show only a call come without a potency. Activity calls are given as the source filed them. Unless noted, calls come from the whole dose curve; as a rule, active = well fitted curve in the direction sought with a large enough effect; inconclusive = small, poorly fitted or top-dose-only effect, or another doubt; inactive = no such curve, though single readings can be large; an effect the other way counts as inactive or inconclusive.
# Key:
# [1] = qHTS assay for measurement of the activity of small molecule inhibitors on Zika virus induced Caspase-3 activity in human astrocytoma cells (AID 1224859)
# In short: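 A cell-based luminescent caspase-3/7 assay used SNB-19 cells infected with ZIKV (2 FFU/cell) for 6 h following 1 h compound pretreatment.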
# [2] = qHTS assay to identify small molecule inhibitors of chordoma cells - UCH-1 (AID 1259355); note: nearly all actives have a fitted effect of over 55% in size
# In short: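 Luminescent ATP read-out (CellTiter-Glo, 30min at room temperature) measured viability of UCH-1 cells exposed for 48hr to test drugs at 15 concentrations, co-dosed with a five-agent combination of auranofin, camptothecin, doxorubicin, rubitecan and topotecan.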
# [3] = qHTS assay to identify small molecule inhibitors of chordoma cells - UCH-2 (AID 1259356); note: series mostly up to about 46 µM
# [4] = P-glycoprotein substrates identified in KB-8-5-11 adenocarcinoma cell line, qHTS therapeutic library screen (AID 1346987); note: nearly all actives have a fitted effect of over 65% in size; note: potency is the fitted concentration of half-maximal effect
# In short: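 Steps: plate 500 KB-8-5-11 cells/well in DMEM + 10% FCS (colchicine removed); pin compounds in dose-response; incubate 72 h, 37 degree C, 5% CO2; add CellTiter-Glo, 5 min; read luminescence.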
# [5] = NS1 protein of Zika virus - qHTS assay to identify small molecule inhibitors in human HEK 293 cells (AID 1347053); note: series mostly up to about 46 µM; nearly all actives have a fitted effect of over 55% in size
# In short: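 HEK 293 cells, seeded 20 h at 37 C, were pretreated with compound 1 h, then infected with ZIKV MR766 (MOI = 0.5) for 24 h. NS1 was read by TR-FRET with two anti-NS1 antibodies, normalized to uninfected and infected wells.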
# [6] = target: Atrial natriuretic peptide receptor 1 (Homo sapiens) (UniProt P16066); test: Natriuretic polypeptide receptor (hNpr1) antagonism - Pilot screen (AID 1347049; calls by dose curve;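 note: agonist-evoked cGMP luminescence read 20 min after hNppA addition; series mostly up to about 58 µM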)
# In short: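 HEK293 cells co-expressing hNpr1 and the GloSensor pGS-40F cGMP luciferase sensor were preloaded with 2% GloSensor reagent for 2 h. Compounds were added for 30 min at room temperature, then cells were stimulated with 0.1 nM hNppA for 20 min before luminescence readout.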
# [7] = target: Atrial natriuretic peptide receptor 2 (Homo sapiens) (UniProt P20594); test: Natriuretic polypeptide receptor (hNpr2) antagonism - Pilot subtype selectivity assay (AID 1347050; calls by dose curve)
# In short: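 cGMP-sensor HEK293/hNpr2 cells; 2% GloSensor reagent 2 h RT; compounds 30 min; baseline luminescence read; 1 nM hNppC agonist 20 min RT; final luminescence read by CCD camera. Antagonism = reduced post-agonist signal.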
# [8] = Natriuretic polypeptide receptor (hNpr1) antagonism - Pilot counterscreen GloSensor control cell line (AID 1347045; calls by dose curve; note: series mostly up to about 38 µM)
# In short: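 Luminescence was read before and 20 min after adding 50 uM SNP, which stimulates soluble guanylyl cyclase. The HEK293 cells expressing the GloSensor cGMP sensor had been preloaded with 2% reagent for 2 h and treated with compound.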
# [9] = target: Tyrosine-protein phosphatase non-receptor type substrate 1 (Homo sapiens) + Leukocyte surface antigen CD47 (Homo sapiens) (UniProt P78324+Q08722); test: CD47-SIRPalpha protein protein interaction - LANCE assay qHTS validation (AID 1347057; active = well fitted curve in the direction sought with a large enough effect in the signal ratio, with a control signal flat, not every such curve was filed as active; the % refers to the signal ratio; note: series mostly up to about 38 µM)
# In short: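 First, His-tagged CD47 and Eu-labelled anti-His antibody met the compound for 30 min; next, site-specifically biotinylated SIRPalpha was added for 30 min; finally streptavidin-APC was added before reading the TR-FRET ratio.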
# Sequence of Atrial natriuretic peptide receptor 2 (Homo sapiens) (P20594 whole entry, looked up): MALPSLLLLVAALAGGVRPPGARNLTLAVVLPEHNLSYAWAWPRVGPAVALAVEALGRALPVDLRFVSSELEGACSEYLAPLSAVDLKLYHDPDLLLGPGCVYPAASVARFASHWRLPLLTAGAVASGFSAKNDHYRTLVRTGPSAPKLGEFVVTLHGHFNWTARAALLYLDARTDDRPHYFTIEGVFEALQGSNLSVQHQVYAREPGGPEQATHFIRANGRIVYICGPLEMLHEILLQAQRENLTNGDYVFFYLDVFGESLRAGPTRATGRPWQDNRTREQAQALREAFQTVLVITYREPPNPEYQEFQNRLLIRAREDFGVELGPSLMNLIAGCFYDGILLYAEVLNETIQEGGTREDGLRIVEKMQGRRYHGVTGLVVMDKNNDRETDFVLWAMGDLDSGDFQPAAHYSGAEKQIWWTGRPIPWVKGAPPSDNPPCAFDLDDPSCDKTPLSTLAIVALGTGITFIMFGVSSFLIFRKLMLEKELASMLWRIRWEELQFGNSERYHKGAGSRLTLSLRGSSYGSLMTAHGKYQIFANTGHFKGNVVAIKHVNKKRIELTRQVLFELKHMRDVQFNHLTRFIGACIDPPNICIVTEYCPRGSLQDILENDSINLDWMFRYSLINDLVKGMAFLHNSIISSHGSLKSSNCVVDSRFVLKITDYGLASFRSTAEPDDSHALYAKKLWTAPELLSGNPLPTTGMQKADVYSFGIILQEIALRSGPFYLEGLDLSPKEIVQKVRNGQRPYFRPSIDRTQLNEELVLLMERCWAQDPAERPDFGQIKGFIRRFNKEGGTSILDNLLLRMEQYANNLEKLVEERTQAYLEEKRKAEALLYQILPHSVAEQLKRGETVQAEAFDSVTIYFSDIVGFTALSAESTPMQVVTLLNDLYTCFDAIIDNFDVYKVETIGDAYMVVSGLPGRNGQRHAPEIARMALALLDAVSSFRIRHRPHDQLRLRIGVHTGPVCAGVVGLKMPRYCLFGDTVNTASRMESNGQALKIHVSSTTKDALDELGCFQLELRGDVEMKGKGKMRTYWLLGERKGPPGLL
# Sequence of Atrial natriuretic peptide receptor 1 (Homo sapiens) (P16066 whole entry, looked up): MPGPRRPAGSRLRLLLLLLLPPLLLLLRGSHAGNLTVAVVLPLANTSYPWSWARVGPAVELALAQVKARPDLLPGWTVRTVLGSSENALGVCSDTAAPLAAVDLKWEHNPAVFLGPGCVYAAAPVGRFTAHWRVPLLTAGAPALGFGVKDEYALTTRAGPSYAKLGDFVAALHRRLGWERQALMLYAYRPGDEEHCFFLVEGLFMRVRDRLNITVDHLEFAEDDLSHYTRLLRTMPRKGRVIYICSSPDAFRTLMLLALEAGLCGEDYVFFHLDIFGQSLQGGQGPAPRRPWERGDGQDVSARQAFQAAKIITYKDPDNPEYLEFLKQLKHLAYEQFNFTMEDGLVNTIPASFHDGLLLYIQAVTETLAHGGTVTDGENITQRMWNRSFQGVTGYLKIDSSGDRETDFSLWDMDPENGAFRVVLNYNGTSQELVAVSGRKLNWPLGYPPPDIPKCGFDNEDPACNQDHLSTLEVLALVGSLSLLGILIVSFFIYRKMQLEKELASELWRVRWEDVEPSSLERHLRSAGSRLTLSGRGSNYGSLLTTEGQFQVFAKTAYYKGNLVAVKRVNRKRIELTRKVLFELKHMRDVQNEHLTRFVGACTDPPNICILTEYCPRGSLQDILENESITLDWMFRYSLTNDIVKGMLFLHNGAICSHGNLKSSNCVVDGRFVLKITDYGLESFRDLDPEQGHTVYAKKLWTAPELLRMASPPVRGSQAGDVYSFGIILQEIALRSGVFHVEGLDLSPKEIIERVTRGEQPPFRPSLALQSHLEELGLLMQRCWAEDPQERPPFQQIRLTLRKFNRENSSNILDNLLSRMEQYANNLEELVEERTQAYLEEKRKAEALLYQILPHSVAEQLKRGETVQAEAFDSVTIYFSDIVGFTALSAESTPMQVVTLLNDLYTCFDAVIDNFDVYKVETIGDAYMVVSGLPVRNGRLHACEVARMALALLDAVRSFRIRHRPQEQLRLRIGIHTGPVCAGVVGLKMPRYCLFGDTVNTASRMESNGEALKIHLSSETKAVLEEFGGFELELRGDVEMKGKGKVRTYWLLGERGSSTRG
# Sequence of Tyrosine-protein phosphatase non-receptor type substrate 1 (Homo sapiens) + Leukocyte surface antigen CD47 (Homo sapiens) (P78324 whole entry, looked up): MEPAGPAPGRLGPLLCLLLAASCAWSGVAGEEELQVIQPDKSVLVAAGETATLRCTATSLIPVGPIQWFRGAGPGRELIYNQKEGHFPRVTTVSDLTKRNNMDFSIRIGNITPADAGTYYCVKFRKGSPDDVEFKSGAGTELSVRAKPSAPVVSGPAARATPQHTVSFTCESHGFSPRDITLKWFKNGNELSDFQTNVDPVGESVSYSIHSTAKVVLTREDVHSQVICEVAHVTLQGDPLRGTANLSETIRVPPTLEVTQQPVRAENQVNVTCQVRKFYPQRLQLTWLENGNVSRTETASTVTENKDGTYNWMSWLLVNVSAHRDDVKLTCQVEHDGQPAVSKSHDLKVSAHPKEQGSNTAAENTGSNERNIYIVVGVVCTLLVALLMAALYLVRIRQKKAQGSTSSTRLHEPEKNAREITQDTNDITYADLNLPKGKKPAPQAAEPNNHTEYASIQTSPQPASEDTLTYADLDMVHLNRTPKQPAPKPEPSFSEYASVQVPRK
# Sequence of Tyrosine-protein phosphatase non-receptor type substrate 1 (Homo sapiens) + Leukocyte surface antigen CD47 (Homo sapiens) (Q08722 whole entry, looked up): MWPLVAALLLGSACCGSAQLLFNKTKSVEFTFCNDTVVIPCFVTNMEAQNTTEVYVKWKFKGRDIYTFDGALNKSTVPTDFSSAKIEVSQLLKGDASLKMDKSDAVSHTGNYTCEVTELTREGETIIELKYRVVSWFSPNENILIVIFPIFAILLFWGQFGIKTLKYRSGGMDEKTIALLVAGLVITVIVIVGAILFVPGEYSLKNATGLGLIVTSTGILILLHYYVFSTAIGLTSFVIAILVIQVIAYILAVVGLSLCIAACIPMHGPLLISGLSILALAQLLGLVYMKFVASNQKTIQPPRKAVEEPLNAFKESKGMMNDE
SMILES,outcome [1],Potency [2],Potency [3],Potency [4],Potency [5],outcome [6],outcome [7],outcome [8],outcome [9]
CC(=O)Nc1c(I)cc(I)c(C(=O)O)c1I,inactive,inactive,inactive,inactive,inactive,,,,
C[C@@H]1C[C@H]2[C@@H]3C[C@H](F)C4=CC(=O)C(Cl)=C[C@]4(C)[C@@]3(F)[C@@H](O)C[C@]2(C)[C@@]1(O)C(=O)CO,inactive,,inactive,inactive,inactive,,,,
C[C@]12C=CC(=O)C=C1CC[C@@H]1[C@@H]2[C@@H](O)C[C@@]2(C)[C@H]1CC[C@]2(O)C(=O)CO,inactive,inactive,inactive,inactive,inactive,,,,
O=C1[C@H]2CCCC[C@H]2C(=O)N1CCCCN1CCN(c2nsc3ccccc23)CC1,inactive,,inactive,,inactive,,,,
CC(C)C[C@H]1C(=O)N2CCC[C@H]2[C@]2(O)O[C@](NC(=O)[C@@H]3C=C4c5cccc6[nH]c(Br)c(c56)C[C@H]4N(C)C3)(C(C)C)C(=O)N12,inactive,inactive,inactive,,,inactive,inactive,,
C[C@H]1[C@H](NC(=O)/C(=N/OC(C)(C)C(=O)O)c2csc(N)n2)C(=O)N1S(=O)(=O)O (stereo in doubt),inactive,inactive,inactive,,inactive,,,,
O=C(OCCOCCO)c1ccccc1Nc1cccc(C(F)(F)F)c1,inactive,inactive,inactive,inactive,inactive,,,,
OC[C@H]1O[C@@H](n2cnc3c(=S)nc[nH]c32)[C@H](O)[C@@H]1O,inactive,,inactive,1.84 µM (active),,,,,
CN=C(NC#N)Nc1ccc(C2=NNC(=O)CC2C)cc1 (stereo not drawn),inactive,,inactive,inactive,inactive,,,,
C#C[C@]1(OC(C)=O)CC[C@H]2[C@@H]3CCC4=C[C@@H](OC(C)=O)CC[C@@H]4[C@H]3CC[C@@]21C,inactive,inactive,inactive,,inactive,,,,
CCC(NC(C)C)C(O)c1ccc(O)c(O)c1 (stereo not drawn),inactive,inactive,inactive,inactive,inactive,inactive,inactive,inactive,inactive
c1ccc(OCc2ccc(CCCN3CCOCC3)cc2)cc1,inactive,inactive,inactive,,inactive,,,,
CCCCCCCCCCCCCCCC[N+](C)(C)CCN(Cc1ccc(OC)cc1)c1ncccn1,inactive,,inactive,inactive,,,,,
CN(C/C=C/c1ccccc1)Cc1cccc2ccccc12,inactive,inactive,inactive,inactive,inactive,,,,
